# Out of some 310,000 compounds screened, about 2,600 (0.84%) were called active. The sample holds actives, similar compounds and a random draw of the others, so the mix is not that of the screen.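 How the source made its calls: active means B-score over 3 SD under the library average, and starting fluorescence ratio not unusually high; inactive means the rest.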
# Biological target: High affinity choline transporter 1 (Homo sapiens) (UniProt Q9GZV3)
# Test: inhibitors of human choline transporter CHT (AID 488975);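 on B-score: choline stimulus applied at its EC90 after an EC20 pre-addition; B-score computed on integrated fluorescence ratio after choline addition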
# Conditions: CHT-expressing cells, membrane potential dye, choline response, at 10 µM; active compounds read low
# Sequence of High affinity choline transporter 1 (Homo sapiens) (Q9GZV3 whole entry, looked up): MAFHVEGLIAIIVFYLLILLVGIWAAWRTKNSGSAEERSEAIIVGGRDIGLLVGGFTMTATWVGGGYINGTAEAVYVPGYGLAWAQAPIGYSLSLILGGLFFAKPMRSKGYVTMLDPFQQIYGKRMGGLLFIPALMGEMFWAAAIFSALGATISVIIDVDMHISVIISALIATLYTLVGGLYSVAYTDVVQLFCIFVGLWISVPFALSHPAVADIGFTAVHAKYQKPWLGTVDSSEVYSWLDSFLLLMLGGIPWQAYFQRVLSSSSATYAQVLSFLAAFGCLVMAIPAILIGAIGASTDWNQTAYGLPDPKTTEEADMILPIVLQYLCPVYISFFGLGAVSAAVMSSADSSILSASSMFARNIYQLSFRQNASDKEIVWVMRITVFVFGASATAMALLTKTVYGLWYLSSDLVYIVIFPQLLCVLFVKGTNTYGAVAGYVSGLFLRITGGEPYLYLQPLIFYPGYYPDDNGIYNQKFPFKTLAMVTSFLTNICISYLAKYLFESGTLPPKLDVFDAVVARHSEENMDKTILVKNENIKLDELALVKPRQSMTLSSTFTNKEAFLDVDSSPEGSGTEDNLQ
row,Compound,B-score
1,CN(C)CCCN(C(=O)c1ccc(S(=O)(=O)N2CCCCCC2)cc1)c1nc2cc3c(cc2s1)OCCO3,inactive
2,O=C(NCCC1CCCCN1S(=O)(=O)c1ccc(F)cc1)C(=O)NC1CC1 (stereo unspecified),inactive
3,NC(=O)c1ccc(CN2CCC(Cc3ccccc3)CC2)cc1,inactive
4,CCC1CCCCN1CCCNC(=O)Cn1nc(-c2ccccc2)ccc1=O (stereo unspecified),inactive
5,Cc1cc(NS(=O)(=O)c2ccc(NC(=O)C(C)Oc3cccc(C)c3C)cc2)nc(C)n1 (stereo unspecified),-9.11 (active)
6,CNCC(O)c1ccc(O)c(O)c1 (stereo unspecified),-5.02 (active)
7,CN(CCC#N)c1ncnc2scc(-c3ccccc3)c12,-6.05 (active)
8,Cc1c(NC(=S)Nc2ccccc2)c(=O)n(-c2ccccc2)n1C,inactive
9,CCCCn1c(SCC(=O)NCC2CCCO2)nc2ccc(N3CCOCC3)cc2c1=O (stereo unspecified),-5.48 (active)
10,COc1ccc(C(=O)NNC(=S)NC(=O)c2ccccc2[N+](=O)[O-])cc1,inactive
11,COc1ccccc1C(=O)NC(CCSC)C(=O)N1CCN(C/C=C/c2ccccc2)CC1 (stereo unspecified),inactive
12,Cc1ccc2c(C)c(C(=O)N3CCC(N4CCC(C(=O)NC5CC5)CC4)CC3)oc2c1,-8.96 (active)
13,CCCCCn1c(=O)[nH]c2cc(C(=O)NCCCN3CCCCC3C)ccc2c1=O (stereo unspecified),-6.4 (active)
14,COc1ccc(/C=N/NC(=O)c2cc(-c3cccc(C)c3)nc3ccccc23)cc1O,inactive
15,CCc1ccccc1N1CN(Cc2ccco2)CNC1=S,-5.54 (active)
16,COc1ccc(/C=C2\SC(=S)N(CCC(=O)Nc3ccccn3)C2=O)cc1OC,inactive
17,CC(C)n1c(=S)[nH]c2cc(C(F)(F)F)ccc21,-8.94 (active)
18,COc1ccc(NC(=O)CN2C(=O)CSc3ccc(S(=O)(=O)N4CCC(C)CC4)cc32)cc1,inactive
19,CCC(CC)C(=O)N1CC(=O)Nc2ccc(Br)cc2C1c1ccccc1 (stereo unspecified),inactive
20,Cc1cc(C)n(-c2ccc(Cl)c(C(=O)O)n2)n1,inactive
21,COc1ccc(N2C(=O)C(Cc3ccccc3)NC2=S)cc1 (stereo unspecified),inactive

row,Compound,B-score
1,Cc1ccc(S(=O)(=O)N2[C@@H](c3cccc(Cl)c3)C(C(=O)O)=CC[C@H]2c2ccc(Cl)c(Cl)c2)cc1,inactive
2,CC(C(=O)NC1CCS(=O)(=O)C1)N1C(=O)/C(=C/c2ccc(Cl)cc2)SC1=S (stereo unspecified),-8.07 (active)
3,O=C(/C=C/c1ccc(F)cc1)Nc1cccc(S(=O)(=O)Nc2cccc(C(F)(F)F)c2)c1,inactive
4,CCCNC(=O)CCn1cc(-c2ccc(OC)cc2)nc1CCN,inactive
5,O=C(NCCCn1ccnc1)Nc1ccc(Cl)cc1Cl,inactive
6,Cc1cccc(N(C)C(=O)CN2C(=O)COc3ccc(S(=O)(=O)N4CCCCCC4)cc32)c1,-6.38 (active)
7,O=[N+]([O-])c1ccc(O)c(/C=N/Nc2ccccc2[N+](=O)[O-])c1,inactive
8,Cc1ccc(OCC(=O)OC(C)CN(C)Cc2ccccc2)cc1 (stereo unspecified),inactive
9,O=C(CCCn1c(SCC(=O)c2ccccc2)nc2ccccc2c1=O)NCC1CCCO1 (stereo unspecified),inactive
10,CCOC(=O)N1CCN(C(=O)c2ccccc2SCC(=O)NCC2CCCCC2)CC1,inactive
11,O=S(=O)(Cc1cc(Cl)nc(-c2cccnc2)n1)c1ccccc1,-6.86 (active)
12,Nc1cc(N2CCCCCC2)c2nonc2c1[N+](=O)[O-],-7.12 (active)
13,O=C(NNC(=S)NCc1ccco1)C(c1ccccc1)c1ccccc1,inactive
14,Cc1ccc([N+](=O)[O-])cc1S(=O)(=O)N1CCCN(C)CC1,inactive
15,O=C(CCCN1C(=O)/C(=C\c2ccccc2)SC1=S)Nc1ccccc1O,inactive
16,COc1ccc(Cl)cc1NC(=O)CN(C)C(=O)c1cc2ccccc2cc1OC,inactive
17,O=C(Nc1ccc2c(c1)CCC2)c1cccc(S(=O)(=O)N2CCN(c3ccc(F)cc3)CC2)c1,inactive
18,CCOC(=O)c1c(C)nc2c(c1C)c(=O)oc1ccccc12,inactive
19,CC(NC(=O)c1ccccc1F)c1cccc2ccccc12 (stereo unspecified),inactive
20,Cn1cccc1/C=C1\SC(=S)N(NC(=O)c2ccc(Cl)cc2)C1=O,inactive
21,CCOC(=O)/C(C#N)=C/c1ccc(N2CCCCC2)cc1,inactive

row,Compound,B-score
1,Cc1ccc(C(=O)Nc2ccc3c(c2)OCO3)cc1S(=O)(=O)N1CCCCC1,inactive
2,CC(C)CCn1c(CN(C)Cc2ccccc2)nc2c1c(=O)n(C)c(=O)n2C,-5.25 (active)
3,CC(C)CC(=O)Nc1nnc(S(=O)(=O)N(C)c2ccc(Cl)cc2)s1,inactive
4,O=C(NCCc1ccco1)C(=O)NCCC1CCCCN1S(=O)(=O)c1ccccc1 (stereo unspecified),inactive
5,COCC(=O)Nc1c(C(=O)N2CCCC2)oc2ccccc12,inactive
6,OCCCNc1nccc(-c2cc(Nc3cccc(Cl)c3)ncn2)n1,inactive
7,CCN(C(=O)CSc1ncn[nH]1)c1cccc2ccccc12,inactive
8,COc1ccc(Cl)cc1CSc1ncn[nH]1,inactive
9,Cc1ccc(-c2nn(-c3ccccc3)cc2/C=C/C(=O)Nc2cccc(S(N)(=O)=O)c2)cc1,inactive
10,Cc1ccc(-c2cc(C(=O)NC3CCN(Cc4ccccc4)CC3)c3ccccc3n2)cc1,inactive
11,CCN1CCN(c2ccc(S(=O)(=O)N3CCCCC3)cc2NC(=O)c2cccc(NC(C)=O)c2)CC1,inactive
12,CCOC(=O)C1CCN(C(=O)COC(=O)C2CCN(S(=O)(=O)c3ccc4c(c3)OCCO4)CC2)CC1,inactive
13,CCc1noc(C)c1C(=O)Oc1ccc(N(C)S(=O)(=O)c2ccc(C)c(C)c2)cc1,inactive
14,CCOC(=O)C1CCN(c2ncnc3c2oc2ccc(Br)cc23)CC1,inactive
15,Cc1ccc(C(=O)C(C)OC(=O)Cc2n[nH]c(=O)c3ccccc23)cc1C (stereo unspecified),inactive
16,Cc1ccc(C(=O)NNC(=O)c2ccncc2)cc1S(=O)(=O)N1CCCCC1,inactive
17,Cc1ccc(NC(=O)C2CC(=O)N(c3ccc4c(c3)OCCO4)C2)cc1S(=O)(=O)N1CCCCCC1 (stereo unspecified),inactive
18,COc1cc2ccccc2cc1C(=O)Nc1ccc(S(=O)(=O)Nc2cc(C)on2)cc1,-5.68 (active)
19,Cc1cccc(Nc2nc(NCCO)nc(N3CCCC3)n2)c1,inactive
